In all, about 5,500 compounds went through this assay and about 2,000 (36%) were called active. About 18% were inconclusive and are not listed. No stated cut-off is given here; in the data, active means normalized growth mostly below about 0.91 (no sharp cut-off); inconclusive means no clear call, values can overlap the other calls; inactive means mostly above about 0.92. The list shows a part of the results.
Test: chemical genetic growth profiling, strain panel (AID 1159580);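 further: tested at 20 µM; growth read once vehicle control cultures reached saturation at 30 °C; 1 = growth at the plate median or of vehicle wells; lower values mean less growth of the strain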
Settings: S. cerevisiae deletion strains, growth OD

Measured: normalized growth

COc1cc(-c2coc3cc(O)c(OC)c(O)c3c2=O)cc(O)c1OC
inactive: locus YHR030C, strain SLT2, active compounds read low 1.02 | locus YHR079C, strain IRE1, active compounds read low 1.03 | locus YJL095W, strain BCK1, active compounds read low 1.02 | locus YJR066W, strain TOR1, active compounds read low 0.969 | locus YLR113W, strain HOG1, active compounds read low 1.02 | locus YNL183C, strain NPR1, active compounds read low 1 | locus YOR231W, strain MKK1, active compounds read low 1.03 | locus YPL256C, strain CLN2, active compounds read low 1.07

— PubChem BioAssay AID1159580 (chemical genetic matrix, 2015)
